# Data published in PubChem BioAssay AID430 (Sanford-Burnham Center for Chemical Genomics, 2006).
# Among all 63,000 compounds or so, about 1,100 (1.7%) were called active. This excerpt belongs to a sample that is enriched for actives. Results with a measured potency or affinity are listed apart. Unmarked numbers belong to inactive results. Rule as the data show it: active = cytotoxicity above about 50%; inactive = the rest.
# Experiment: HPDE-C7 pancreatic duct cell viability loss – fluorescence, HTS (AID 430);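 also: cells exposed to compound for 48 hours before viability readout; 0% = vehicle and 100% = reference cytotoxic drug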
# Conditions: HPDE-C7 pancreatic duct cells viability, at 10 µM, active compounds read high
row,Compound,cytotoxicity
1,N#CC1=C(SCC(=O)c2ccccc2)NC2=C(C(=O)CCC2)C1c1ccco1 (stereo not drawn),54.3% (active)
2,NC1=NC(c2ccc(F)cc2)n2c(nc3ccccc32)N1 (stereo not drawn),-3.6%
3,COC(=O)c1ccccc1NC(=O)CSc1nnc(CNS(=O)(=O)c2ccc(C)cc2)n1C,-12.6%
4,CC1=C(C)SC(=C(C#N)c2nnc(N3CCOCC3)n2-c2ccccc2)S1,23.4%
5,CC(C)Sc1nc(SCC(=O)NCc2ccco2)c2c3c(sc2n1)COC(C)(C)C3,24.2%
6,Cc1cc(=O)[nH]c(-n2nc(C)cc2C)n1,-1.2%
7,CCOC(=O)c1sc(NC(=O)CSc2nnc(-c3ccco3)n2CC)c(C(=O)OCC)c1C,31.5%
8,Cc1onc(-c2ccccc2Cl)c1C(=O)NCc1nc(-c2ccccc2)no1,-4.2%
9,N#Cc1ccc(-c2ccco2)nc1SCC(=O)c1ccc(Cl)cc1,21.1%
10,CC(C)c1cc(C(=O)Nc2cccc(Cl)c2)no1,1.6%
11,CCOC(=O)C(C)Oc1cccc2c(=O)n(CC(=O)N3CCc4ccccc43)ccc12 (stereo not drawn),-7.3%
12,O=C(Nc1nc(-c2ccncc2)cs1)c1ccco1,9.1%
13,CCn1c(=O)c(C(=O)Nc2cccnc2)c(O)c2ccccc21,15.8%
14,COC(=O)c1ccc(Oc2cc(C)nc(SC)n2)cc1,50.6% (active)
15,CCOC(=O)C1CCCN(C(=O)CN2CCN(Cc3ccc(Cl)cc3)C2=O)C1 (stereo not drawn),-28.3%
16,C=C(C)COc1ccc(-c2nc(N)ncc2Oc2ccccc2OCC)c(O)c1,7.3%
17,O=S(=O)(Nc1cccc2cccnc12)c1ccc(S(=O)(=O)N2CCCC2)cc1,57.1% (active)
18,Cc1cc(C)nc(NC(=O)NS(=O)(=O)N2CCCCCC2)n1,-13.1%
19,COc1ccc(C2C(C(C)=O)=C(O)C(=O)N2C)c(OC)c1 (stereo not drawn),6.1%
20,COC(=O)C1(C)NC(c2cccs2)C2C(=O)N(c3ccc(F)cc3)C(=O)C21 (stereo not drawn),3.3%
21,O=S(=O)(c1cccc2cccnc12)N1CCc2ccccc21,-5.3%
22,CCc1ccccc1-n1cnc2cc(C(=O)O)ccc21,-20.8%
23,COC(=O)CS(=O)(=O)c1nnc([C@H](Cc2ccccc2)NC(=O)OC(C)(C)C)o1,-7.1%
24,CCOC(=O)CN1C(=O)C(=O)c2cccc(C)c21,-46.9%
25,O=C1c2ccccc2CCC1C(O)c1ccccn1 (stereo not drawn),-15%

row,Compound,cytotoxicity
1,CCOC(=O)CSc1nnc([C@@H](NC(=O)OC(C)(C)C)C(C)C)o1,8.2%
2,Cc1cccc(OCc2nnc(SCC(=O)N(C(C)C)C(C)C)n2Cc2ccco2)c1C,-16%
3,COC(=O)CNC(=O)C(Cc1c[nH]c2ccccc12)NC(=O)OC(C)(C)C (stereo not drawn),-5%
4,CCOC(=O)c1[nH]c2c(c1C)C(=O)CC(c1ccc(OCC)c(OC)c1)C2 (stereo not drawn),-5%
5,O=C(Nc1ccc2nc(-c3ccccc3)oc2c1)c1ccco1,68.7% (active)
6,COC(=O)CSC1=C(C#N)C(c2ccccc2)CC(=O)N1 (stereo not drawn),-10%
7,COc1ccc(C(=O)c2ccc(N3CCOCC3)cc2)c(OC)c1,7.3%
8,Cc1ccc(-c2cc(C(=O)N3CCOCC3)c3ccccc3n2)cc1,-8.5%
9,CC(C)CCn1nnnc1C(c1ccccc1F)N1CCC(C(N)=O)CC1 (stereo not drawn),-13.3%
10,NS(=O)(=O)c1ccc(S(=O)(=O)N(Cc2ccccc2F)CC2CCCO2)cc1 (stereo not drawn),-0.3%
11,O=C(COC(=O)c1ccccc1NC(=O)c1ccco1)Nc1ccc2c(c1)OCO2,-13.5%
12,CCNc1nc(NC(C)C)nc(N(C#N)CCOc2ccc(Cl)cc2Cl)n1,94.5% (active)
13,COc1cc(S(=O)(=O)N(Cc2cccnc2)Cc2ccco2)ccc1-n1cnnn1,-4.3%
14,CN(CC(=O)NCc1cccs1)S(=O)(=O)c1cccc2cccnc12,-9.8%
15,CCOC(=O)CN1C(=O)COc2ccc(Cl)cc21,-8.8%
16,CCC(=O)c1ccc(O)cc1,-18.7%
17,COc1ccc(C(=O)N2CCN(C(=O)c3cc(OC)c(OC)c(OC)c3)CC2)cc1,5.9%
18,N=c1c2c(n(Cc3ccc(F)cc3)c3c1CCC3)CCC2,29.3%
19,CCOC(=O)c1sc(NCCNc2nc(C)c(C(=O)OCC)s2)nc1C,-1.3%
20,COc1cc2c(=O)n(Cc3ccco3)c(=O)n(CC(=O)c3ccc(Br)cc3)c2cc1OC,86% (active)
21,COc1ccc2nc(Nc3nc(C)c(C(C)=O)s3)sc2c1,18.2%
22,Cc1ccc2c(c1)c1ncnc(N3CCN(c4ccccc4)CC3)c1n2C,-1.6%
23,Clc1ccc(C2=Nn3c(nnc3-c3n[nH]c4c3CCC4)SC2)cc1,46.1%
24,CC(=O)N(Cc1cc(=O)[nH]c2ccccc12)c1cccc(C)c1,12%
25,OCCN(CC(O)Cn1ccc2ccccc21)CC(O)Cn1ccc2ccccc21 (stereo not drawn),-4.1%

row,Compound,cytotoxicity
1,O=C(Oc1ccc(Br)cc1)C1CC(=O)N(c2ccc(F)cc2)C1 (stereo not drawn),-2.4%
2,O=C(CSc1nc2sc3c(c2c(=O)n1-c1ccccc1)CCCC3)NCc1ccco1,85.6% (active)
3,Nc1cc(N)cc(-c2nc3ccccc3o2)c1,18.2%
4,c1cncc(-c2nn3cnnc3s2)c1,3.2%
5,COc1cccc(-c2nc(N3CCCCC3)c3ccccc3n2)c1O,-7.5%
6,O=C(CSCCSCC(=O)c1ccco1)c1ccco1,10.6%
7,O=c1cc(-c2ccccc2)c2ccccc2[nH]1,-20.9%
8,CCCSc1nnc2n(C)c(=O)c3c4c(sc3n12)CCC4,4.3%
9,Nc1c(S(=O)(=O)c2ccccc2)c2nc3ccccc3nc2n1/N=C/c1ccco1,69% (active)
10,CCCCN(C(=O)NC(=O)Nc1ccccc1OC)S(C)(=O)=O,-3.1%
11,N#C/C(=C(/O)CN1CCOCC1)c1nc2ccccc2s1,1.3%
12,CCCCn1c(CCC(=O)O)ccc1-c1cccs1,-30.1%
13,COc1ccc2nc(SCC(=O)NC(C)C)[nH]c2c1,-13.4%
14,COc1ccc(OC)c(C2CC(=O)NC(SC)=C2C#N)c1 (stereo not drawn),-2.9%
15,C=C(C)COc1ccc(-c2nc(N)ncc2-c2ccc(OC)cc2)c(O)c1,70.7% (active)
16,Cc1ccc(C2CC(=O)Nc3cc4c(cc32)OCCO4)s1 (stereo not drawn),-4.6%
17,COc1cccc(OCc2nc3ccccc3c(=O)n2N)c1,-8.2%
18,O=C(COc1ccccc1)Nc1nc2ccccc2[nH]1,-9.3%
19,Cc1cccc(NC(=O)N2CCC(NC(=O)c3ccccc3C)CC2)c1,2.1%
20,CC1(C)Cc2c(c(N3CCOCC3)nc3sc(C(=O)N4CCCCC4)c(N)c23)CO1,-5.3%
21,CCCCOc1ccc(C(=O)N2CCCCCC2)cc1,-14.5%
22,Cn1c(C(=O)N2CCN(c3ccccc3F)CC2)cc2c(=O)n(C)c3ccccc3c21,5.3%
23,CCCn1c(=O)c(C(=O)Nc2cnccn2)c(O)c2ccccc21,-11.9%
24,C=CCN(CC=C)c1nc2ccccc2nc1C(C#N)C(=O)OCCOC (stereo not drawn),1.9%
25,C=CCn1cnc2c(c1=O)c1nc3ccccc3nc1n2-c1ccccc1,1.4%

row,Compound,cytotoxicity
1,C/C(CC(O)c1ccc2ccccc2n1)=N/O (stereo not drawn),0.7%
2,CN1CCN(CCC(=O)N2c3ccccc3Sc3ccc(Cl)cc32)CC1,17.5%
3,Clc1ccc2nc(NC3=NCN(CCN4CCOCC4)CN3)nc(-c3ccccc3)c2c1,-2.9%
4,COCCn1c(N)c(C(=O)NCc2cccs2)c2nc3ccccc3nc21,-11.2%
5,Cc1cccc(-n2nnnc2SCC(=O)c2cc(C)n(CC3CCCO3)c2C)c1 (stereo not drawn),-31.6%
6,COc1ccc(-c2cnc(SCC(=O)Nc3cc(C)on3)n2Cc2ccco2)cc1,-8.9%
7,Cc1cc(=O)[nH]c(SCC(=O)NCc2ccco2)n1,-38.4%
8,CCC1CCCCN1S(=O)(=O)c1ccc(C(=O)Nc2nnc(-c3ccccc3Cl)o2)cc1 (stereo not drawn),67.6% (active)
9,COC(=O)c1nc2n(n1)C(c1ccc(OC)c(OC)c1OC)C1=C(CCCC1=O)N2 (stereo not drawn),2.9%
10,O=C(NCc1ccc2c(c1)OCO2)c1nnc(Cc2ccc(Cl)cc2)o1,-0.3%
11,O=C(NC1CCCCC1)N1CCCCCC1,-4%
12,Cn1c(N2CCCCC2)nc2c1c(=O)n(Cc1cccc(Br)c1)c(=O)n2C,-15.8%
13,Cc1cc(C)c2c(c1)-c1c(ssc1=S)C(C)(C)N2C(=O)CSc1nncn1C,56.7% (active)
14,O=C(Nc1ccccc1C(F)(F)F)c1cc(-c2cccc(O)c2)on1,-6.5%
15,CCN(CC)CCNC(=O)c1c(C)oc2cc(Br)c(OC)cc12,1.8%
16,Cc1ccc2oc3c(c(=O)c2c1)C(c1ccc(F)cc1)N(CCCN1CCOCC1)C3=O (stereo not drawn),-11.5%
17,CCOC(=O)Cc1nnc2c(Nc3ccc(C)cc3)nc3nonc3n12,-35.8%
18,CCCCOC(=O)C(C)Nc1n[nH]c(=O)[nH]c1=O (stereo not drawn),8.9%
19,CCN(CC)S(=O)(=O)c1ccc(-c2nnc(SCC(=O)Nc3ccc4c(c3)OCO4)o2)cc1,3.5%
20,c1nc(N2CCN(Cc3ccc4c(c3)OCO4)CC2)c2[nH]cnc2n1,-4%
21,Cc1c(Cl)cccc1Nc1ccccc1C(=O)O,-3.4%
22,O=C(O)C1CCN(c2nc(-c3ccccc3)nc3c2oc2ccccc23)CC1,23.4%
23,COc1ccc(C2c3c(-c4cc(Cl)c(C)cc4O)n[nH]c3C(=O)N2Cc2cccnc2)cc1OC (stereo not drawn),26.6%
